Measurements published in PubChem BioAssay AID493194 (Broad Institute, 2011).
Measured potencies and affinities stand elsewhere. Results filed as inconclusive are left out. The source made the active and inactive calls.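 The calls were made as follows: active = a valid curve of falling signal whose half-effect concentration is at most ten times the top tested dose; inconclusive = flat curve at 30 to 70% inhibition, or poor fit; inactive = signal rise, flat within 30%, or potency beyond limit.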

Biological target: Scavenger receptor class B member 1 (Mus musculus) (UniProt Q61009)
Experiment: mouse SR-BI DiI-HDL uptake blockers – ldlA[mSR-BI] cells, fluorescence, cherry pick, dose response (AID 493194);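 also: CHO cells lacking LDL receptor and overexpressing mouse SR-BI; cellular uptake of fluorescently labeled HDL measured as cell fluorescence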
Settings: CHO ldlA[mSR-BI] DiI-HDL uptake fluorescence, 3 h; series mostly up to 35 µM

Sequence of Scavenger receptor class B member 1 (Mus musculus) (Q61009 whole entry, looked up): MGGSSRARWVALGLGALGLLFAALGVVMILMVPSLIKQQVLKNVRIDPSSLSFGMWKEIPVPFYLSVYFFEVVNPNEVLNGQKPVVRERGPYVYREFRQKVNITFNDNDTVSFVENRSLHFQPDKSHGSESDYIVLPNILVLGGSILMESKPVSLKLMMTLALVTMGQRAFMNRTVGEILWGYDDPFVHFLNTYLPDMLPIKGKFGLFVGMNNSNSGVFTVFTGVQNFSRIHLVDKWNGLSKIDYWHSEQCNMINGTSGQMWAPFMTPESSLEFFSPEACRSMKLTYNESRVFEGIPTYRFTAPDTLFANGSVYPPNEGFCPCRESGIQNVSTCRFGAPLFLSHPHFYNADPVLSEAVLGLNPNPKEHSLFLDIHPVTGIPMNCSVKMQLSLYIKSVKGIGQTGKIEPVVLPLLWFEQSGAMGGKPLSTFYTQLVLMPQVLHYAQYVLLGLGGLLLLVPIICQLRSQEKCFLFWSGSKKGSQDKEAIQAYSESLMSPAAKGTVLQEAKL

SMILES | outcome
O=c1cccc2n1CC1CC2CN(S(=O)(=O)c2cc(Cl)ccc2Cl)C1 (configuration not stated) | inactive
CNC1(c2ccc(F)cc2)CCCCC1 | inactive
COc1ccc(NC(=O)C2C3CCC(O3)C2C(=O)O)c(OC)c1 (configuration not stated) | inactive
CC(C)(C)c1ccc(S(=O)(=O)N2CC3CC(C2)c2cccc(=O)n2C3)cc1 (configuration not stated) | inactive
CCCCCCn1c(=O)c(C(=O)Nc2cnccn2)c(O)c2ccccc21 | inactive
O=S1(=O)N(CCN2CC=C(c3c[nH]c4cc(F)ccc34)CC2)c2cccc3c2N1CCC3 | inactive
O=C(Nc1ccccc1F)OC1CN2CCC1CC2 (configuration not stated) | inactive
